Shown are actives, neighbours in structure and some others; about 3.6% of the full set was active somewhere.
Anthrax LF inh2: inhibitors of Bacillus anthracis lethal factor protease; inhibition, % at 10 µM; P15917; hit rate 0.12% among 360,000; multiplex microsphere protease cleavage assay, LF
Target sequence (P15917 whole entry, looked up): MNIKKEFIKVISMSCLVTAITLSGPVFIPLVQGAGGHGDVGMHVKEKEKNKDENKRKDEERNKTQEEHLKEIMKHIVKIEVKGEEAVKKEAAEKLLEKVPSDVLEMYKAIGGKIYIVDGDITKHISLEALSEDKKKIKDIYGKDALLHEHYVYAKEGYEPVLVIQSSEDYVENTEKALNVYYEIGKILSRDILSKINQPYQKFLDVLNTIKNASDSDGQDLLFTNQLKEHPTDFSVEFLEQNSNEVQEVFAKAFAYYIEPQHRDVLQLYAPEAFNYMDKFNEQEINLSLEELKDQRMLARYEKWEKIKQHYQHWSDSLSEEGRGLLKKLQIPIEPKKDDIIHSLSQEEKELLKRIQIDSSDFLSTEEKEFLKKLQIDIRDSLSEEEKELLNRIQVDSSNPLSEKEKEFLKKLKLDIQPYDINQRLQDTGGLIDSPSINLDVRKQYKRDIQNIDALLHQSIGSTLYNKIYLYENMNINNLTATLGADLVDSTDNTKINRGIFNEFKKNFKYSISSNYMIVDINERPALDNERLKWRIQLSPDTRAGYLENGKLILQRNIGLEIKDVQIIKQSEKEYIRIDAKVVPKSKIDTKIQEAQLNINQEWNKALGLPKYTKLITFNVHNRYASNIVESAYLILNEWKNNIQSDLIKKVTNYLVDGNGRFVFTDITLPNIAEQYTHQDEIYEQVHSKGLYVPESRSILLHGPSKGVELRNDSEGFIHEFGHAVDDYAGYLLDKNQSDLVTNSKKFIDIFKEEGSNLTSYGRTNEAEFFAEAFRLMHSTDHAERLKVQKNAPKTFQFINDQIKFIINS
Autofluor counter: compound fluorescence in toxin protease inhibitor counterscreen. compound autofluorescence counterscreen, microsphere flow cytometry; active compounds read high. fluorescence intensity (no concentration beside the values). hit rate 3.1% among 360,000. AID 624483; in the data active means fluorescence intensity above about 16000; inconclusive means no clear call, values can overlap the other calls
SARS 3CLpro inh: SARS-CoV 3CLpro protease inhibition. P0C6X7. recombinant SARS-CoV 3CLpro, quenched FRET peptide cleavage. inhibition, % at 6 µM. hit rate 0.14% among 290,000. AID 1706; in the data active means inhibition above about 12%
BJeLR lethal: BJeLR cell viability loss; inhibition, % (concentration not given with the values); BJeLR (HRASV12) viability, CellTiter-Glo ATP luminescence, 48 h; hit rate 0.17% among 300,000; AID 1554; in the data active means inhibition above about 50%; inconclusive means no clear call, values can overlap the other calls
BoNT-F LC inh: inhibitors of Botulinum neurotoxin F light chain protease; Multiplex microsphere protease cleavage assay, flow cytometry; inhibition, % at 10 µM; hit rate 0.22% among 360,000; in the data active means inhibition above about 35%, passing the limit was not always enough; inconclusive means no clear call, values can overlap the other calls
BoNT A protease: inhibitors of Botulinum neurotoxin A light chain protease. multiplex microsphere protease substrate cleavage, flow cytometry. inhibition, % at 10 µM. hit rate 0.17% among 360,000
Numbers stand for hits; n = inactive; u = inconclusive; x = no result given. Unless noted, no stated cut-off is given here; in the data, active means inhibition above about 30%; inconclusive means no clear call, values can overlap the other calls; inactive means below that.

SMILES | Anthrax LF inh2 | Autofluor counter | SARS 3CLpro inh | BJeLR lethal | BoNT-F LC inh | BoNT A protease
CCOC(=O)c1ccc(S(=O)(=O)N2CCN(CC3CC=CCC3)CC2)cc1 (stereo unspecified) | n | 17091 | n | n | n | u
CCOC(=O)N1CCN(Cc2nc3c(c(=O)[nH]c(=O)n3C)n2Cc2cc(C)ccc2C)CC1 | n | 20382 | n | n | n | u
CC(C)OCCOc1ccc2oc(-c3ccco3)cc(=O)c2c1 | n | n | n | n | n | n
CCc1ccc(C(=O)NNC(=O)c2ccc(=O)n(C)n2)cc1 | n | n | n | n | n | n
CCN(c1ccccc1)S(=O)(=O)c1ccc(Oc2ccc(C(C)=O)cc2OC)nc1 | n | n | x | x | n | n
COc1cc2[nH]cc(C(=O)NCc3ccccc3)c(=O)c2cc1OC | n | n | n | n | n | n
CCOC(=O)C1CCCN(C(=O)c2cc3c(=O)n4cccc(C)c4nc3n2C)C1 (stereo unspecified) | x | x | n | x | x | x
Cc1c(N2C(=O)CS/C2=N\N=C\c2ccccc2O)c(=O)n(-c2ccccc2)n1C | n | 16255 | n | n | n | u
CC1O[C@@H]2O[C@](O[C@H](C)CC[C@@H](C)O)(c3ccccc3)O[C@@H]2C[C@H]1O (stereo partly specified) | n | n | x | n | n | n
COc1ccccc1CNC(=O)C(=O)NCC1OCCCN1S(=O)(=O)c1cccs1 (stereo unspecified) | n | n | n | n | n | n
O=c1cnnc(N/N=C/c2ccccn2)[nH]1 | n | n | n | 63 | n | n
O=C1CCCC/C1=C/Nc1ccc2c(c1)OCO2 | n | 16302 | n | n | n | n
COC(=O)CN(n1cnnc1)S(=O)(=O)c1ccccc1 | n | 22038 | n | n | n | n
CCSC1=C(C#N)C2(CCCCC2)C(C#N)=C(N)N1 | n | n | n | n | n | n
CCOc1ccc(C2C(C#N)=C(C)NC3=C2C(=O)c2ccccc23)cc1 (stereo unspecified) | n | 22424 | n | n | n | n
COC(=O)c1cc(OC)c(OC)cc1NC(=S)N1CCCCC1 | n | 20422 | n | x | n | n
CCOc1ccc(NC(=O)CN2CCN(CC(=O)Nc3cccc(F)c3)CC2)cc1 | n | n | n | x | n | n
Cc1ccc(C(=O)/C=C/c2cn(CN3CCN(C)CC3)c3ccccc23)cc1 | n | 22519 | n | n | n | n
CCC(CC)NC(=O)COC(=O)c1ccc(NS(=O)(=O)c2ccc3c(c2)OCCO3)cc1 | n | 23057 | n | n | n | u
CCCOc1ccc(C(=O)c2nc3c(n2O)CCCCC3)cc1 | n | 23225 | n | n | n | n
Cc1ccc(NC(=O)c2cccc(S(=O)(=O)N3CCCC3)c2)nc1 | n | n | x | n | n | n
S=C(Nc1ccc2snnc2c1)N1CCN(c2ccccn2)CC1 | n | n | n | n | n | n
Cc1cnn(C2CCN(C)CC2)c1N | n | 16760 | n | n | n | n
O=C(N/C(=C/c1ccc(F)cc1)C(=O)N1CCOCC1)c1ccccc1 | u | 30895 | n | n | u | u
Cn1c(=O)c2c(nc(N3CCCCC3)n2CCSc2nc3ccccc3s2)n(C)c1=O | n | 16274 | n | n | n | n
SMILES | Anthrax LF inh2 | Autofluor counter | SARS 3CLpro inh | BJeLR lethal | BoNT-F LC inh | BoNT A protease
C/C(N)=C(/C#N)C(=O)CSc1cc(Cl)ccc1Cl | n | n | n | n | n | n
CCN1CCN(CCNC(=O)c2ccc(/C=C3/Sc4ccccc4N(Cc4ccccc4C)C3=O)cc2)CC1 | n | n | n | 75.5 | n | n
COc1cccc(NC(=O)CN2CCC(C)CC2)c1 | n | 22557 | n | n | n | u
Cc1cc(Cl)cc(Br)c1OCCCN1C(=O)NC(C)(C)C1=O | n | 20662 | n | n | n | n
Cc1noc(C)c1C(=O)Nc1nc(C23CC4CC(CC(C4)C2)C3)cs1 | n | 23212 | n | n | n | n
O=C(CSc1nc2ccc([N+](=O)[O-])cc2[nH]1)NC1CCCCC1 | n | 20507 | n | n | n | u
CSc1nncc(=O)[nH]1 | n | 21213 | n | n | n | n
COc1cccc(C(=O)NNC2=CC(=O)CC(C)(C)C2)c1 | n | 20933 | n | n | n | n
Cn1c(=O)n(CC(=O)NCc2cccnc2)c2ccccc21 | n | 24061 | n | n | n | n
COc1cccc(N2CCN(C(=O)c3[nH]c(C)c(C(C)=O)c3C)CC2)c1 | n | n | n | n | n | n
CCc1nc2c(OCCOC)cccn2c1N(C)C(=O)c1ccco1 | n | n | x | x | n | n
CCN(CC)c1ccc(NC(=O)c2ccco2)cc1 | n | 20274 | n | n | n | u
CC(=O)c1ccc(OC(=O)COc2ccccc2Cl)cc1 | n | 32253 | n | n | u | n
Nc1cc([N+](=O)[O-])ccc1N1C(=O)CCCC1=O | n | n | n | n | u | n
CCC(=O)c1c(NC(C)C)cc(C)oc1=O | n | n | n | n | n | n
CCC(C)N=C1CC(C)(C)CC(=O)/C1=C(/O)Cc1ccccc1 (stereo unspecified) | n | n | n | n | n | n
O=C(Nc1nnc(C2CCCO2)s1)c1ccc(Br)cc1 (stereo unspecified) | n | 23157 | n | x | n | n
Cc1ccc2nc(NC(=O)CCNS(=O)(=O)c3ccc(Br)s3)sc2c1 | n | 23058 | n | n | n | n
CCSC1=C(C#N)C2(CCCCC2)C(C#N)C(=O)N1 (stereo unspecified) | n | 20210 | n | x | n | u
OC(c1ccc(Cl)c(F)c1)c1ncc(-c2ccc(F)cc2)[nH]1 (stereo unspecified) | n | n | x | x | n | n
Cc1ccc(S(=O)(=O)N(C)CC(=O)NCCCn2ccnc2)cc1 | n | n | n | n | n | n
C[C@@H]1COc2cc(N3CCC[C@H]3CO)ccc2S(=O)(=O)N1 | n | n | x | x | n | n
COc1cccc(NC(=O)N(Cc2ccco2)C(C)c2cccs2)c1 (stereo unspecified) | n | n | n | n | n | n
CC1CCCC(NC(=O)CSc2nnc(-c3cccnc3)n2N)C1C (stereo unspecified) | n | 18627 | x | x | n | n
CC(=O)C(C)Oc1ccc2c3c(c(=O)oc2c1)CCCCC3 (stereo unspecified) | n | 19944 | n | n | n | u
NNc1nc(-c2ccccc2)cc(-c2ccccc2)n1 | n | n | n | n | n | n
O=C(O)c1ccc2c(c1)CC(c1ccccc1)OC2=O (stereo unspecified) | n | n | n | n | n | n
CCOc1ccccc1C1CC(=O)NC(SCC)=C1C#N (stereo unspecified) | n | n | n | n | n | n
CC1CCN(Cc2nnc(-c3cccc(Br)c3)o2)CC1 | n | n | n | n | n | n
COc1cc(NC(=O)COC(=O)C2CC(O)CN2S(=O)(=O)c2ccc(Cl)cc2)c(C)cc1[N+](=O)[O-] (stereo unspecified) | n | n | x | x | n | n
